Experimental data published in PubChem BioAssay (NCATS).
Several values for one entry are separate records, joined by “and”; a condition that tells them apart may be missing. Equal values may be shown once. Results filed as inconclusive are left out. Activity calls are given as the source filed them. Unless noted, the call rests on the fitted dose curve; in most records, active means well fitted curve in the direction sought with a large enough effect; inconclusive means small, poorly fitted or top-dose-only effect, or another doubt; inactive means no such curve, though single readings can be large; an effect the other way counts as inactive or inconclusive.

Columns and labels:
[1] = Cell Viability - NIH 3T3 (AID 541); conditions: NIH 3T3 cell viability, qHTS; activity change, negative = cytotoxicity: at 92.2 µM (top of the series);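 further: plate controls were DMSO alone for no effect and tamoxifen positive control for full effect; nearly all actives have a fitted effect of over 25% in size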
Method in brief: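 Luminescent ATP signal (CellTiter-Glo) served as the viability read-out after NIH 3T3 cells were exposed to compounds over a concentration range for 40 hr at 37 °C. Hill-equation modelling of concentration-response data gave AC50.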

[2] = Cellular Toxicity (caspase-3) Mesangial (AID 660);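 further: combined caspase 3 and 7 activity read by Caspase-Glo luminescence; cells exposed to compound for 16 h before the caspase read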
Method in brief: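 Mesangial cells, 1000/well, 5 h settle at 37 °C; compound 16 h, 37 °C; Caspase-Glo 3/7 reagent 20 min RT; luminescence. Norm.: DMSO = 0%, tamoxifen 100 uM = 100%. AC50, Hill fit.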

[3] = Cell Viability - LYMP2-004 (AID 966);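 further: cells exposed to compound for 24 h; plate controls were DMSO only for no effect and tetraoctylammonium bromide control for full effect; nearly all actives have a fitted effect of over 65% in size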
Method in brief: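 Cells seeded 2500/well, rested 5 hr at 37 C, dosed across a concentration series, incubated 24 hr at 37 C, then CellTiter-Glo added for 30 min at room temperature and luminescence read. Hill fitting gave AC50.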

[4] = target: Peroxisome proliferator-activated receptor delta (Homo sapiens) (UniProt Q03181); assay: qHTS assay for small molecule agonists of peroxisome proliferator-activated receptor delta signaling (AID 588534; calls by dose curve;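 further: 0% = DMSO basal wells and 100% = positive control agonist at 10 µM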)
Chain of Peroxisome proliferator-activated receptor delta (Homo sapiens) (Q03181 whole entry, looked up): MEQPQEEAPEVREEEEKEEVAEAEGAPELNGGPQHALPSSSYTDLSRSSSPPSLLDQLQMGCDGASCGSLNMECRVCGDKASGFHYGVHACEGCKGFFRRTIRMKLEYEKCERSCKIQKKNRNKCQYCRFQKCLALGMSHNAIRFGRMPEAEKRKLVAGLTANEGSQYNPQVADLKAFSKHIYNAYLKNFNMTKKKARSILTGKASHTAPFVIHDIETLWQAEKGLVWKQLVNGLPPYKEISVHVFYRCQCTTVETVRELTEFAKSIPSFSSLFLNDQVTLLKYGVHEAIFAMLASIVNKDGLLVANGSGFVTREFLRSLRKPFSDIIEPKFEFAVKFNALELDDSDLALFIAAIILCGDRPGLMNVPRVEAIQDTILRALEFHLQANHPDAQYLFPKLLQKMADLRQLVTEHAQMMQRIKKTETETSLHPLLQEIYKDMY
Method in brief: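 Fluorescence from CCF4 substrate cleavage by beta-lactamase reporter, read 2 hrs at RT, measured agonist activity. Compounds were tested with 18 hrs exposure at 37 C. Concentration-response data fitted to Hill equation.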

[5] = qHTS assay for small molecule antagonists of peroxisome proliferator-activated receptor delta signaling (AID 588535; active means well fitted inhibition curve with a large enough effect in the signal ratio, with a control signal flat, not every such curve was filed as active; the % refers to the signal ratio;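 on max response: cells co-treated with a PPAR-delta agonist as stimulator during compound exposure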); conditions: HEK293T PPARd-UAS-bla, beta-lactamase FRET ratio, 18 h; 460 nm channel
Method in brief: (§1)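 HEK293T PPAR-delta-UAS-bla cells, 4000/well, 2% charcoal/dextran FBS; 5 h 37 C; cpd titration; 18 h 37 C; CCF4 2 h RT; FI 460/530 nm; Hill fit → IC50, efficacy.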

[6] = target: Peroxisome proliferator-activated receptor delta (Homo sapiens) (UniProt Q03181); assay: as above
Method in brief: as §1

[7] = target: Peroxisome proliferator-activated receptor gamma (Homo sapiens) (UniProt P37231); assay: qHTS assay for small molecule agonists of peroxisome proliferator-activated receptor gamma signaling (AID 588536; active means well fitted curve in the direction sought with a large enough effect in the signal ratio, with a control signal flat, not every such curve was filed as active; the % refers to the signal ratio;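 further: 0% = DMSO basal wells and 100% = rosiglitazone at 2 µM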)
Chain of Peroxisome proliferator-activated receptor gamma (Homo sapiens) (P37231 whole entry, looked up): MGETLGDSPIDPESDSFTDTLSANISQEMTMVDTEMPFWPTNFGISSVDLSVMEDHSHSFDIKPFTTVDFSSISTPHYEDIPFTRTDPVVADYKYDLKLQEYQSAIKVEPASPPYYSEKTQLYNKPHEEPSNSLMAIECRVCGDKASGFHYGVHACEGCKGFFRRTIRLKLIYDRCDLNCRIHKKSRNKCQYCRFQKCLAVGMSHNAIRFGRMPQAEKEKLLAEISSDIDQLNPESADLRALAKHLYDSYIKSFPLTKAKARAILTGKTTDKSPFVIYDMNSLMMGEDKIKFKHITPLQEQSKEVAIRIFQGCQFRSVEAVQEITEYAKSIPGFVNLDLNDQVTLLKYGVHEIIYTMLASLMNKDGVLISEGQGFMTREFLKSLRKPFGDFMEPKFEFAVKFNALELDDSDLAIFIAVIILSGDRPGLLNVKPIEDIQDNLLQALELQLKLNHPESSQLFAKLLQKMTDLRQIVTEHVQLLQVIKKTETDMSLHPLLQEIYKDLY
Method in brief: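 Ratiometric blue/green fluorescence (405 nm excitation; 460 and 530 nm emission) from CCF4-loaded HEK293 reporter cells serves as signal. Exposure to test compounds lasts 16 h at 37 C in medium containing 1% charcoal/dextran-treated serum.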

[8] = target: Peroxisome proliferator-activated receptor gamma (Homo sapiens) (UniProt P37231); assay: qHTS assay for small molecule antagonists of peroxisome proliferator-activated receptor gamma signaling (AID 588537; active means well fitted inhibition curve with a large enough effect in the signal ratio, with a control signal flat, not every such curve was filed as active; the % refers to the signal ratio;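 further: reporter cells co-stimulated with 50 nM rosiglitazone agonist during compound treatment; % of control where 0% means no effect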)
Method in brief: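 Antagonist mode, beta-lactamase reporter in HEK293; charcoal/dextran FBS 1%; 3000 cells/well, 37 C 6-6.5 h; cpd titration + rosiglitazone 50 nM final, 16 h 37 C; CCF4, 2 h RT; 460/530 nm; Hill fit → IC50, efficacy.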

[9] = target: Vitamin D3 receptor (Homo sapiens) (UniProt P11473); assay: qHTS assay for small molecule antagonists of vitamin D receptor signaling (AID 588541; calls by dose curve;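 further: receptor activated by calcitriol during compound treatment; on the % scale 0 is the no-effect control and ±100 the full control effect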)
Chain of Vitamin D3 receptor (Homo sapiens) (P11473 whole entry, looked up): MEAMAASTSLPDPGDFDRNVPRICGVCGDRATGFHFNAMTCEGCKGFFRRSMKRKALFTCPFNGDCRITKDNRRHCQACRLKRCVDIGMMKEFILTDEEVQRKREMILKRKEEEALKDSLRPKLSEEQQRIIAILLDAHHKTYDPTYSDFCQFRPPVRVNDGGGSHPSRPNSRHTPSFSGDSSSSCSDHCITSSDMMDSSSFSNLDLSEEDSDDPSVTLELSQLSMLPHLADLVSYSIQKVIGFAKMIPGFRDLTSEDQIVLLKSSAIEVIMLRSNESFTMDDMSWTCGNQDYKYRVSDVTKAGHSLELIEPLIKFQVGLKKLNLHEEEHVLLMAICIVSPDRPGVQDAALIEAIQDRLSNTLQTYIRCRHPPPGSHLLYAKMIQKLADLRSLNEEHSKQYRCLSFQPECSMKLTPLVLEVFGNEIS
Method in brief: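 Antagonist-mode beta-lactamase reporter assay: HEK293T VDR-UAS-bla cells were exposed to titrated compound alongside 1-alpha,25-dihydroxyvitamin D3 at 3 nM final for 16 h. Values were normalized to the 50 nM agonist control and DMSO basal, with IC50 and efficacy from Hill equation fits.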

[10] = target: Vitamin D3 receptor (Homo sapiens) (UniProt P11473); assay: qHTS assay for small molecule agonists of vitamin D receptor signaling (AID 588543; calls by dose curve;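 further: 0% = DMSO basal and 100% = reference agonist control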)
Method in brief: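 GeneBLAzer VDR-UAS-bla HEK293T cells in 2% charcoal-stripped FBS medium were dosed with compound titrations for 16 h at 37 °C; CCF4 β-lactamase readout (405 nm ex, 460/530 nm em). EC50 and efficacy from Hill fits, normalized to 50 nM calcitriol (100%) and DMSO (0%).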

[11] = target: Thyroid hormone receptor beta (Homo sapiens) (UniProt P10828); assay: qHTS assay for small molecule antagonists of thyroid hormone receptor beta signaling (AID 588547; active means well fitted inhibition curve with a large enough effect in the signal ratio, with a control signal flat, not every such curve was filed as active; the % refers to the signal ratio;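 further: cells stimulated with 0.4 nM T3 agonist during compound exposure; on the % scale 0 is the no-effect control and ±100 the full control effect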); conditions: TR-UAS-bla HEK293, beta-lactamase ratio, antagonist mode, 18 h
Chain of Thyroid hormone receptor beta (Homo sapiens) (P10828 whole entry, looked up): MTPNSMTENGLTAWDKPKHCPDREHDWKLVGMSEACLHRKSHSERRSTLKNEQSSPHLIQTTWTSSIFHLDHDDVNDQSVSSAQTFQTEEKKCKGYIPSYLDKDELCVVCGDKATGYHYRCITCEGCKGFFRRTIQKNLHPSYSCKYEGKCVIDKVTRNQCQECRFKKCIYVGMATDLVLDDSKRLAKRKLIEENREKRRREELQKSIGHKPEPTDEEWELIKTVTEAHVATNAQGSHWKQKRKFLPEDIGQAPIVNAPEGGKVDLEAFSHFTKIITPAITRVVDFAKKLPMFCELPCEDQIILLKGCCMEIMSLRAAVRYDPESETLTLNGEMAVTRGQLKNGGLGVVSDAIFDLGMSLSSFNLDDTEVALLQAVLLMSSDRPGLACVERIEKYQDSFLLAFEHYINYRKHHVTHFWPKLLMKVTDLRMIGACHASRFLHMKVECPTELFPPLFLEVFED
Method in brief: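 Inhibition of T3-driven (0.4nM final) beta-lactamase reporter activity was measured over 0.59 nM to 92 uM compound after 18 h at 37 C. The cells were GripTite HEK293 TR-UAS-bla in charcoal/dextran-stripped serum, with CCF4 ratio read-out and IC50 from Hill fits.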

[12] = qHTS assay for small molecule agonists of the antioxidant response element (ARE) signaling pathway (AID 651741; active means well fitted activation curve with a large enough effect in the signal ratio; the % refers to the signal ratio; further: potency means the concentration at half of the fitted maximal effect; on activation: % of control where 0% means no effect)
Method in brief: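 Quantitative HTS in HepG2 cells stably expressing an ARE-beta-lactamase reporter; 16 h compound exposure at 37 C, followed by 2 h room-temperature incubation with LiveBLAzer B/G FRET substrate and fluorescence measurement.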

[13] = qHTS assay for small molecule activators of the nuclear factor-kappa B (NF-kB) signaling pathway (AID 651749; active means well fitted activation curve with a large enough effect in the signal ratio; the % refers to the signal ratio; further: % of control where 0% means no effect); conditions: NF-kB-bla ME-180 cells, beta-lactamase FRET ratio, 16 h; stronger effect = higher value
Method in brief: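 Readout: beta-lactamase reporter driven by an NF-kB response element, detected fluorescently as loss of FRET. Cells were the ME-180 line, treated 16 hr at 37C with pin-transferred compound.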

[14] = qHTS assay for small molecule agonists of the antioxidant response element (ARE) signaling pathway measured by Nrf2-dependant transcriptional activity (AID 720636; active means well fitted curve in the direction sought with a large enough effect in the repeat runs; an effect the other way counts as inactive or inconclusive; further: % of control where 0% means no effect)
Method in brief: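 Nrf2-dependent transcription read as ONE-Glo luciferase signal from ARE-luc HepG2 reporter cells after 16 hr compound treatment at 37 C, 5% CO2, in assay medium with 1% dialyzed FBS.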

[15] = qHTS assay for small molecule antagonists of the retinoid-related orphan receptor gamma (ROR-gamma) signaling pathway - cell viability counter screen (AID 720652; active means well fitted curve in the direction sought with a large enough effect in the repeat runs; an effect the other way counts as inactive or inconclusive;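 further: compound exposure lasted 16 hr before ATP read; on the % scale 0 is the no-effect control and ±100 the full control effect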)
Method in brief: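 Luminescence from CellTiter-Glo after 30 min at room temperature reported cellular ATP as the cytotoxicity measure. Cells were the CHO reporter line with doxycycline-induced ROR-gamma expression, exposed to compound for 16 hr at 37 C.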

[16] = Cell Viability - LYMP2-017 (AID 972);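 further: cells exposed to compound for 24 hours at 37 °C; on the % scale 0 is the no-effect control and ±100 the full control effect; nearly all actives have a fitted effect of over 55% in size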
Method in brief: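 2500 cells/well, 5 h 37 C; cpd 24 h 37 C in complete medium; CellTiter-Glo, 30 min RT; luminescence (ATP). AC50 via Hill fit, qHTS.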

[17] = target: Glucocorticoid receptor (Homo sapiens) (UniProt P04150); assay: qHTS assay for small molecule agonists of glucocorticoid receptor signaling (AID 588532; active means well fitted curve in the direction sought with a large enough effect in the signal ratio, with a control signal flat; the % refers to the signal ratio;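 further: 100% = dexamethasone at 0.1 µM and 0% = DMSO only wells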); conditions: HeLa MMTV-bla, beta-lactamase ratio, agonist, 18 h; stronger effect = higher value; percent of dexamethasone control, DMSO zero
Chain of Glucocorticoid receptor (Homo sapiens) (P04150 whole entry, looked up): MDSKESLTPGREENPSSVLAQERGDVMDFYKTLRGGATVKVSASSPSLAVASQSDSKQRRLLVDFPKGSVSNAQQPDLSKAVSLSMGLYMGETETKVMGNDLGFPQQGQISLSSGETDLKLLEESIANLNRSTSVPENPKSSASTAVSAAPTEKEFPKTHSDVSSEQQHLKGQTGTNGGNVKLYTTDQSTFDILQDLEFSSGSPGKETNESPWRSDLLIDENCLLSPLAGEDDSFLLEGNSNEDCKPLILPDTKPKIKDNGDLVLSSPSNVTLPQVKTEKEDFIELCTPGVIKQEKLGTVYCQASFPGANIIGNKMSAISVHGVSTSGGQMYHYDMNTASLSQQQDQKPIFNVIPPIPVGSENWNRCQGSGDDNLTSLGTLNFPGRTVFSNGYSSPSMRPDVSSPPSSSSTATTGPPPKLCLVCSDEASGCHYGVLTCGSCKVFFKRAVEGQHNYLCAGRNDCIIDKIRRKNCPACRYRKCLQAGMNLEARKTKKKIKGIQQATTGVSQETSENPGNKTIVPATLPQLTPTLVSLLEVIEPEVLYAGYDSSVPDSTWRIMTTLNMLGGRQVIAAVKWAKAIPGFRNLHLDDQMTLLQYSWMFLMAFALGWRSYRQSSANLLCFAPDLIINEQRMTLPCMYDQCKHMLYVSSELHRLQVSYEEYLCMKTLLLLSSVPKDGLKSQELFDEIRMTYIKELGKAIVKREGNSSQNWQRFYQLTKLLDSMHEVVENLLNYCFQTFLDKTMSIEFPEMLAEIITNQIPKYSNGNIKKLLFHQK
Method in brief: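 Agonist-mode qHTS: GRE-driven beta-lactamase in HeLa cells exposed 18 h to titrated compounds (up to 92 uM), then CCF4 ratio read after 2 h at RT; Hill-fitted EC50, efficacy relative to 0.1 uM dexamethasone.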

[18] = target: Glucocorticoid receptor (Homo sapiens) (UniProt P04150); assay: qHTS assay for small molecule antagonists of glucocorticoid receptor signaling (AID 588533; active means well fitted inhibition curve with a large enough effect in the signal ratio, with a control signal flat, not every such curve was filed as active; the % refers to the signal ratio;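 further: cells stimulated with 2 nM dexamethasone as agonist; on the % scale 0 is the no-effect control and ±100 the full control effect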)
Method in brief: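 Antagonist-mode qHTS: compound titrations added to GRE-bla HeLa cells, then dexamethasone 2 nM final; 18 h, 37 C. CCF4 FRET fluorescence normalized to dexamethasone and DMSO; IC50 from Hill fit.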

[19] = target: Estrogen receptor (Homo sapiens) (UniProt P03372); assay: qHTS assay for small molecule agonists of estrogen receptor alpha signaling (AID 588514; calls by dose curve;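 further: 0% = vehicle only and 100% = reference agonist; nearly all actives have a fitted effect of over 70% in size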)
Chain of Estrogen receptor (Homo sapiens) (P03372 whole entry, looked up): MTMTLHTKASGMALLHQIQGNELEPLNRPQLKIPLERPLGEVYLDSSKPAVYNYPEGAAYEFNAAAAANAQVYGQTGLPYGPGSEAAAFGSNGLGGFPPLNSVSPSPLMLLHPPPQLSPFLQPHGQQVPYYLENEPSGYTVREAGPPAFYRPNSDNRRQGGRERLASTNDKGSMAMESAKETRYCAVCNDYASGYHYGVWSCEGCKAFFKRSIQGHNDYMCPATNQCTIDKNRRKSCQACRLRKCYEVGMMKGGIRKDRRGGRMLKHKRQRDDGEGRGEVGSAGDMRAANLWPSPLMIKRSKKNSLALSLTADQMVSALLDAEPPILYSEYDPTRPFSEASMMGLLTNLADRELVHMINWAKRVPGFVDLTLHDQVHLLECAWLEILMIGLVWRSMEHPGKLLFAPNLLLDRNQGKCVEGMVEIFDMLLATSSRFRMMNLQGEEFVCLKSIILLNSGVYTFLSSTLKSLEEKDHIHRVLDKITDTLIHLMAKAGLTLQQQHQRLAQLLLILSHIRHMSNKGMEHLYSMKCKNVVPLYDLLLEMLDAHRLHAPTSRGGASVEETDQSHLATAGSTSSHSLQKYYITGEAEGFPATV
Method in brief: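 Cells were plated at 5000/well, incubated 4 hrs at 37 C, dosed with compound titration series, incubated 18 hrs at 37 C, loaded with CCF4 dye for 2 hrs at RT, then fluorescence was read.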

[20] = target: Estrogen receptor (Homo sapiens) (UniProt P03372); assay: qHTS assay for small molecule antagonists of estrogen receptor alpha signaling (AID 588513; active means well fitted curve in the direction sought with a large enough effect in the signal ratio, with a control signal flat, not every such curve was filed as active; the % refers to the signal ratio; further: on the % scale 0 is the no-effect control and ±100 the full control effect)
Method in brief: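 ER-alpha-UAS-bla GripTite HEK 293 cells in medium with 2% charcoal/dextran-treated FBS were preincubated 4 h at 37 C, dosed with compound (1:2 titration), stimulated with 0.5nM 17-beta-estradiol for 18 h, then read by CCF4 beta-lactamase fluorescence.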

CC(C)(Cl)Cl
-19.4%: max response [5]
inactive: Potency [1] | outcome [2] | Potency [3] | outcome [4] | outcome [6] | outcome [7] | Potency [8] | outcome [9] | outcome [10] | activity change % (negative = inhibition) [11] -3.24% | Potency [12] | activation [13] 0.397% | Potency [14] | Potency [15]

Cc1ccc(N=C=O)cc1N=C=O
inactive: outcome [2] | Potency [3] | Potency [16] | activation [17] 4.9% and -2.62% | outcome [18] | outcome [7] | Potency [8] | outcome [9] | outcome [10] | activation [13] 0.173% and 0.839% | Potency [14] | Potency [15]

Nc1ccc(Cl)c(Cl)c1
inactive: Potency [1] | outcome [2] | Potency [3] | Potency [16] | outcome [4] | outcome [6] | outcome [7] | outcome [10] | activity change % (negative = inhibition) [11] 2.33% | Potency [14]
-10.6%: max response [5]

C=C(Cl)CSC(=S)N(CC)CC
inactive: outcome [2] | outcome [4] | outcome [6] | outcome [7] | Potency [8] | outcome [9] | outcome [10] | activity change % (negative = inhibition) [11] 0.68% | activation [13] -0.634% | Potency [14] | Potency [15]
active: activity change, negative = cytotoxicity [1] -85.8%
-17.2%: max response [5]

Cc1ccc(N)cc1C
inactive: Potency [1] | outcome [2] | Potency [3] | Potency [16] | Potency [19] | outcome [4] | outcome [6] | outcome [9] | outcome [10] | activity change % (negative = inhibition) [11] 9.98% | activation [13] 0.0731% | Potency [14] | Potency [15]
3.44%: max response [5]

CCCCNC(=O)n1c(NC(=O)OC)nc2ccccc21
inactive: outcome [2] | Potency [3] | Potency [20] | Potency [19] | activation [17] -10.9% | outcome [7] | outcome [9] | activity change % (negative = inhibition) [11] -13.8% and -24% | Potency [12] | activation [13] -0.565% and 0.0154% | Potency [15]

C=CCO
11.9%: max response [5]
inactive: Potency [1] | outcome [2] | Potency [3] | Potency [16] | activation [17] 3.6% | outcome [18] | outcome [4] | outcome [6] | Potency [12] | activation [13] 0.305% | Potency [14] | Potency [15]

CCCCCOC(=O)c1ccccc1C(=O)OCCCCC
inactive: Potency [1] | outcome [2] | Potency [3] | Potency [16] | Potency [19] | activation [17] 5.29% and -3.67% | outcome [18] | outcome [7] | Potency [8] | outcome [9] | outcome [10] | activity change % (negative = inhibition) [11] 15.4% and 2.77% | activation [13] 1.01% and -1.21% | Potency [14] | Potency [15]

CCC/C=N/O
inactive: Potency [1] | outcome [2] | Potency [3] | Potency [16] | Potency [19] | activation [17] 5.99% | outcome [18] | Potency [8] | outcome [9] | outcome [10] | activity change % (negative = inhibition) [11] 3.59% | Potency [14] | Potency [15]

Oc1ccc(Cl)c(Cl)c1Cl
inactive: outcome [2] | Potency [3] | Potency [16] | activation [17] 6.93% | outcome [18] | outcome [4] | outcome [7] | Potency [8] | outcome [9] | outcome [10] | activity change % (negative = inhibition) [11] 14.5% | activation [13] -0.348% | Potency [14] | Potency [15]
active: Potency [12] 42.2 µM
